According to the supplement of paper PMC6555819:

The sequences below were run on THRa homodimer (NR concentration 90 nM) (assay: PBM binding z-score (relative to random genomic background probes); higher = stronger binding; sequences stand for … in GC…GCGATTGACAGCGTAGAATGAAGG).
Procedure, shortened: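 Ligand-free nuclear receptor dimers were bound for 1 h to custom Agilent 4×180K protein-binding microarrays. Detection used antibodies against each partner (one per run). Binding z-scores rest on regression-normalized fluorescence, with random background probes as the reference.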

| Sequence | PBM binding z-score |
| --- | --- |
| CCTAGTTGGTCAGGAGGTCACGCACCGGATATGA | 2.78 |
| ATCTCTAGTTAAAAGTTCAGTGAATCCCGAGGAT | 0.242 |
| CAAACTAGGTCAAGAGGTCAACGTCCGCTTCCCG | 2.96 |
| CCTAGCAGGCCAACCTGGGTCACTCAAGGCTTGA | 0.233 |
| CCGACTGGGGCAAATGTTACCATACTCAGTACGA | -0.199 |
| TCTGCTAGGTCACCGATGGTCAGCTAATCTGCTA | 1.23 |
| ACTATTAGTTGACTGAGGGCAACCGATACGACGC | 1.06 |
| CAAACTAGGTCACAGAAGTCAAAGTCCGTGCGTA | 1.26 |
| AGTAGCAGGCCAAGTTTGGGTCACTCAAACAAAG | 1.08 |
| TCTGCTTGGTCAGTTGGTCAGCTAACGAGCTGCC | -0.841 |
| ATATGTAGGTTATCGGGTCATTGAGTTTGCGCAT | 2.76 |
| CCTTACGGGTCACGAGGATATAGCACGACGAGCG | 0.656 |
| CCGAGTAGGTTATGGGGGATTCAGGCAACGGTGA | 1.7 |
| TCATATAGGTAATACAGGTGAAACTCGGCATCTA | 0.391 |
| CCGACTGGAGCATAAGGTTACCATAAGCCAGCCC | 1.77 |
| CCTTACGGGTCATTCCAGGTTATAGCATCGGAGT | 0.692 |
| AGAATGAGGTTACCAAAGATGAGGGAAACGCTTG | 0.977 |
| GCTTGTATATCAAGGTTAAGAAAGACTAAGCTAA | -0.21 |
| TCTAGTTGGTCACGGAGCTCACACACGACGGGTA | -0.466 |
| GCTTACGGGTCAACGGTTATAGCATGAATAGAAT | -0.0988 |
| TCTATTTGTTGAAGGGCAACCGACGAGTCCGTTT | 0.62 |
| ATCGAAAGGTCGACGAGGTGAGCATACACCGTTT | 1.18 |
